Experimental findings from PubChem BioAssay (Tox21) are described below.

Unmarked numbers belong to inactive results. Inconclusive results are not listed. Active and inactive are the calls of the source. Unless noted, calls come from the whole dose curve; as a rule, active = well fitted curve in the direction sought with a large enough effect in the repeat runs; inconclusive = weak or mixed curves; inactive = no such curve, though single readings can be large; an effect the other way counts as inactive or inconclusive.

Test [1] is described as follows: qHTS assay to identify small molecule antagonists of the glucocorticoid receptor (GR) signaling pathway - cell viability counter screen (AID 720693). Note: nearly all actives have a fitted effect of over 55% in size. Note: potency is the fitted concentration of half-maximal effect. On the technique in general: In qHTS, concentration-response curves come from the screen itself.
Test [2] is described as follows: qHTS assay for identifying genotoxic compounds that show differential cytotoxicity against isogenic chicken DT40 cell lines with known DNA damage response pathways - wild type cell line (AID 743012). Note: nearly all actives have a fitted effect of over 60% in size. Note: potency is the fitted concentration of half-maximal effect. A digest of the protocol: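 Luminescent ATP viability signal (CellTiter-Glo, 30 min RT) recorded after wild type DT40 cells were incubated with compounds for 40 h at 37 C/5% CO2.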

The nature of test [3]: qHTS assay for identifying genotoxic compounds that show differential cytotoxicity against isogenic chicken DT40 cell lines with known DNA damage response pathways - Rev3 mutant cell line (AID 743014). Note: nearly all actives have a fitted effect of over 55% in size. Note: potency is the fitted concentration of half-maximal effect.
Test [4] can be described thus: qHTS assay for identifying genotoxic compounds that show differential cytotoxicity against isogenic chicken DT40 cell lines with known DNA damage response pathways - Rad54/Ku70 mutant cell line (AID 743015). Note: nearly all actives have a fitted effect of over 60% in size. Note: potency is the fitted concentration of half-maximal effect.
Test [5] is described as follows: qHTS assay to identify small molecule antagonists of the androgen receptor (AR) signaling pathway - cell viability counter screen (AID 743033; note: nearly all actives have a fitted effect of over 45% in size; note: potency is the fitted concentration of half-maximal effect).
Test [6] has as its target Androgen receptor (Homo sapiens) (UniProt P10275). In words: qHTS assay to identify small molecule antagonists of the androgen receptor (AR) signaling pathway (AID 743035; active = well fitted inhibition curve with a large enough effect in the signal ratio in the repeat runs, not every such curve was filed as active; the % refers to the signal ratio; note: potency is the fitted concentration of half-maximal effect). The procedure, abridged: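 Quantitative HTS of the Tox21 10K library used HEK293 AR-UAS-bla cells stimulated with R1881 alongside compound for 16 h at 37C, followed by beta-lactamase FRET detection (LiveBLAzer B/G, 2 h, RT).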

The target is the same in test [7]. In words: qHTS assay to identify small molecule agonists of the androgen receptor (AR) signaling pathway (AID 743036; active = well fitted activation curve with a large enough effect in the signal ratio in the repeat runs, with a control signal flat, not every such curve was filed as active; the % refers to the signal ratio; note: % is set by controls: 0 for no effect and ±100 for the full control effect). A digest of the protocol: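 HEK293 cells stably carrying a UAS-driven beta-lactamase reporter (GeneBLAzer AR-UAS-bla-GripTite) were plated at 2,000 cells/well, rested 4 h at 37C, then exposed to compounds in DMSO for 16 h. LiveBLAzer B/G FRET substrate was added for 2 h at room temperature; fluorescence read.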

Test [8] has the same target. In words: qHTS assay to identify small molecule agonists of the androgen receptor (AR) signaling pathway using the MDA cell line (AID 743040; note: % is set by controls: 0 for no effect and ±100 for the full control effect; nearly all actives have a fitted effect of over 20% in size). The procedure, abridged: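 Luciferase read-out, ONE-Glo, 30 min RT. Cells: MDA-kb2 AR-luc, MMTV promoter with AR and GR response elements. Compound exposure 16 h, 37C, 0% CO2, after 5 h pre-incubation. qHTS agonist mode.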
The target is the same in test [9]. In words: qHTS assay to identify small molecule antagonists of the androgen receptor (AR) signaling pathway using the MDA cell line (AID 743042; note: nearly all actives have a fitted effect of over 55% in size; note: potency is the fitted concentration of half-maximal effect). The procedure, abridged:
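MDA-kb2 breast carcinoma cells carrying MMTV-luciferase (AR/GR responsive) were co-treated with compounds and the agonist R1881 for 16 h at 37C. Inhibition read as ONE-Glo luminescence; CellTiter-Fluor fluorescence measured in parallel for cytotoxicity.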

Test [10] can be described thus: qHTS assay to identify small molecule antagonists of the thyroid receptor (TR) signaling pathway - cell viability counter screen (AID 743064). Note: nearly all actives have a fitted effect of over 50% in size. Note: potency is the fitted concentration of half-maximal effect. A digest of the protocol:
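GH3.TRE-Luc rat pituitary cells carrying a TRE-luciferase reporter were treated with compound plus 1 nM T3 (final) for 23.5 h at 37 °C. Viability was then read in the same wells by CellTiter-Fluor fluorescence after a further 30 min.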

A short description of test [11]: qHTS assay to identify small molecule antagonists of the thyroid receptor (TR) signaling pathway (AID 743065). Note: nearly all actives have a fitted effect of over 55% in size. Note: potency is the fitted concentration of half-maximal effect. A digest of the protocol:
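GH3.TRE-Luc rat pituitary cells (two TREs driving luciferase) were dosed with compound, then stimulated with 1 nM T3 (final) for 23.5 h at 37 C. ONE-Glo luminescence was the read-out, with CellTiter-Fluor fluorescence as the cytotoxicity counter-screen.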

Test [12] is described as follows: qHTS assay to identify small molecule antagonists of the estrogen receptor alpha (ER-alpha) signaling pathway - cell viability counter screen (AID 743074; calls by dose curve;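 note: HEK293 cells carrying ER-alpha-UAS-bla reporter stimulated with 17beta-estradiol; nearly all actives have a fitted effect of over 45% in size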; note: potency is the fitted concentration of half-maximal effect).
Test [13] deals with Estrogen receptor (Homo sapiens) (UniProt P03372). Nature of the test: qHTS assay to identify small molecule agonists of the estrogen receptor alpha (ER-alpha) signaling pathway (AID 743075; calls by dose curve; note: % is set by controls: 0 for no effect and ±100 for the full control effect). The following applies: HEK293 ER-alpha-UAS-bla, beta-lactamase FRET ratio, 18 h; activation: at 70.1 µM (top of the series).
Estrogen receptor (Homo sapiens), sequence (P03372 whole entry, looked up): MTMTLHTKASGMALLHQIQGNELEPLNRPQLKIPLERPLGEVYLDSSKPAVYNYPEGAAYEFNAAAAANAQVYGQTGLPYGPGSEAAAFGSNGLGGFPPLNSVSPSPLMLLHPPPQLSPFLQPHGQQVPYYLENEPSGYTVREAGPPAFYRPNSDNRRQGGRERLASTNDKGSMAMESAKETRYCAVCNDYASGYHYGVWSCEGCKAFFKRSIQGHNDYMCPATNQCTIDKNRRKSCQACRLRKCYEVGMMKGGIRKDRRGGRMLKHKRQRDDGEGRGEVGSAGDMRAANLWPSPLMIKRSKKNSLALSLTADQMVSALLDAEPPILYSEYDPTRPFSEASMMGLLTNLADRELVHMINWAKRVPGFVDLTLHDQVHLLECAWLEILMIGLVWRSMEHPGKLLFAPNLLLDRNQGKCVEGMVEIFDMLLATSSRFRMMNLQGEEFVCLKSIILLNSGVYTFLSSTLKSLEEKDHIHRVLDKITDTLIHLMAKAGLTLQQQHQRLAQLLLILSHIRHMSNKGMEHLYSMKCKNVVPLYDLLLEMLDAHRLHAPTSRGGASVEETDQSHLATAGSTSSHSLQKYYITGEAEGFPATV
Test [14] in a line: qHTS assay to identify small molecule antagonists of the estrogen receptor alpha (ER-alpha) signaling pathway using the BG1 cell line (AID 743080; calls by dose curve;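 note: BG1 cells stimulated with 17beta-estradiol alongside compound; % is set by controls: 0 for no effect and ±100 for the full control effect; nearly all actives have a fitted effect of over 25% in size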). A digest of the protocol:
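Luciferase inhibition measured with ONE-Glo after 30 min at RT in BG1Luc4E2 cells given test compounds and 17beta-estradiol for 21.5 h at 37 C; CellTiter-Fluor viability read in the same wells beforehand.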

Test [15] addresses Aromatase (Homo sapiens) (UniProt P11511). Nature of the test: qHTS assay to identify aromatase inhibitors (AID 743083). Note: nearly all actives have a fitted effect of over 55% in size. Note: potency is the fitted concentration of half-maximal effect.
Test [16] deals with thyroid hormone receptor (rat, GH3 cells). Nature of the test: qHTS assay to identify small molecule agonists of the thyroid receptor (TR) signaling pathway (AID 743066; calls by dose curve; note: % is set by controls: 0 for no effect and ±100 for the full control effect).
The nature of test [17]: qHTS assay to identify small molecule antagonists of the estrogen receptor alpha (ER-alpha) signaling pathway using the BG1 cell line - cell viability counter screen (AID 743081).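 Note: compound given together with 17beta-estradiol as the ER stimulus; nearly all actives have a fitted effect of over 45% in size.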 Note: potency is the fitted concentration of half-maximal effect.
The nature of test [18]: qHTS assay to identify small molecule antagonists of the androgen receptor (AR) signaling pathway using the MDA cell line - cell viability counter screen (AID 743041; note: nearly all actives have a fitted effect of over 45% in size; note: potency is the fitted concentration of half-maximal effect). The procedure, abridged:
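Cytotoxicity counter screen: MDA-kb2 AR-luc cells, compound + R1881, 16 h, 37C, 0% CO2; CellTiter-Fluor added at 15.5 h, fluorescence read after 30 min.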

Test [19] has as its target Estrogen receptor (Homo sapiens) (UniProt P03372). In words: qHTS assay to identify small molecule antagonists of the estrogen receptor alpha (ER-alpha) signaling pathway (AID 743069; active = well fitted curve in the direction sought with a large enough effect in the signal ratio in the repeat runs, not every such curve was filed as active; the % refers to the signal ratio; note: % is set by controls: 0 for no effect and ±100 for the full control effect). A digest of the protocol: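 Beta-lactamase FRET fluorescence is read after 2 hr at room temperature with LiveBLAzer B/G substrate. Before that, ER-alpha-bla HEK293 cells sit 4 hr after plating, then receive compound plus 17beta-estradiol and incubate 18 hr at 37C.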

Test [20] has the same target. In words: qHTS assay to identify small molecule agonists of the estrogen receptor alpha (ER-alpha) signaling pathway using the BG1 cell line (AID 743079). Note: % is set by controls: 0 for no effect and ±100 for the full control effect; nearly all actives have a fitted effect of over 20% in size. The following applies: BG1Luc4E2 cells, ERE-luciferase agonist, 22 h; at 95 µM (top of the series).

Aromatase (Homo sapiens), sequence (P11511 whole entry, looked up): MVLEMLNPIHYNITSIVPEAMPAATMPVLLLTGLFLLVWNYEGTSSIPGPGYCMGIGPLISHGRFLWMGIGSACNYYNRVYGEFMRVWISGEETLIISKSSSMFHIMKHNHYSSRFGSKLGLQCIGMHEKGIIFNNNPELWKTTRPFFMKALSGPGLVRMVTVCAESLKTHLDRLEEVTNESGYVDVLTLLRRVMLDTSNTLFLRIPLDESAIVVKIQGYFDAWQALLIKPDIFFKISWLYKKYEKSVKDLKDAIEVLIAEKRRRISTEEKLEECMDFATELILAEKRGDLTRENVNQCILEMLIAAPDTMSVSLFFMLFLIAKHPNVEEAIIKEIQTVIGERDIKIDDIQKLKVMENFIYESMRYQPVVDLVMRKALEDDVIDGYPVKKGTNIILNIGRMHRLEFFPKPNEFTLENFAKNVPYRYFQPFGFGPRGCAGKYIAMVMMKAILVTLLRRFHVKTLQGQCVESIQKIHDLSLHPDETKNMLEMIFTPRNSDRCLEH
Androgen receptor (Homo sapiens), sequence (P10275 whole entry, looked up): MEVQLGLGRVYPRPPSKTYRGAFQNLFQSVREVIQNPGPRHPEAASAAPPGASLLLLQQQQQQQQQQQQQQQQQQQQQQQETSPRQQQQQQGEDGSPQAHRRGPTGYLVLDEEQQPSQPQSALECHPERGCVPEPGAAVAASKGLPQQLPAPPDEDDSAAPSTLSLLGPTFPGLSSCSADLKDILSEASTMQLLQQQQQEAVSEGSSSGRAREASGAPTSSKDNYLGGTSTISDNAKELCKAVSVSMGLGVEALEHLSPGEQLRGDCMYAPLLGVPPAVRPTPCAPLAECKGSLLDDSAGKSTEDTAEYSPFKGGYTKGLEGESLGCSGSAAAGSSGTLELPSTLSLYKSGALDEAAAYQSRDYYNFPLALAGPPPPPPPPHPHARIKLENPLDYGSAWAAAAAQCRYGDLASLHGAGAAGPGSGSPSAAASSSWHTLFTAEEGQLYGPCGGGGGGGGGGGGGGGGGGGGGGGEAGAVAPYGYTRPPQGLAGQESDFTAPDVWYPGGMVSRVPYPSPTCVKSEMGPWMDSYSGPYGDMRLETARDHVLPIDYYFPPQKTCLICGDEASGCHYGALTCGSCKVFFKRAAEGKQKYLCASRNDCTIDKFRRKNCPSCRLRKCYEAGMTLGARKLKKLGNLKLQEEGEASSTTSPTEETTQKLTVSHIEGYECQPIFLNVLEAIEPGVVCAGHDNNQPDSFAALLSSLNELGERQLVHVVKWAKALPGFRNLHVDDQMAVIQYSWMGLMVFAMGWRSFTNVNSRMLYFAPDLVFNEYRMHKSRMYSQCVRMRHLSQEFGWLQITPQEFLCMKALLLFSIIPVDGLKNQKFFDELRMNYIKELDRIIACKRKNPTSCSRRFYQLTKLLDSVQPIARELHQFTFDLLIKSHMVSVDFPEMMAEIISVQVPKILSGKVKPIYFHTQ

For the molecule `Cc1ccc(O)c2ncccc12`, the Potency result in [1], in test [7], in test [8], in [12], in test [13] and in [14] was “inactive” in each case. Moreover, the Potency in [2] was 2.11 µM (active); in test [3], 2.98 µM (active); in [4], 4.73 µM (active); in test [5], 16.9 µM (active); in test [6], 26.8 µM (active); in test [9], 13.3 µM (active). Moreover, the Potency in [10] is 6.68 µM (active); in test [11], 6.68 µM (active); in [15] it was 13.3 µM (active).

In the case of `Nc1ccc(N)c2ccccc12`, the Potency in [1] is 21.8 µM (active); in test [2], 15.3 µM (active); in test [3], 5.44 µM (active); in test [4], 6.85 µM (active); in test [5], 12.3 µM (active); in test [9] it was 17.2 µM (active). Moreover, the Potency in test [10] was 30.6 µM (active); in test [11], 48.5 µM (active); in test [12] it was 21.8 µM (active); in test [17] it was 5.44 µM (active). For the same molecule, the Potency result in test [7], in test [8], in [16] and in test [13] was “inactive” throughout.

Take `O=C(OCC1CO1)C1CCCCC1C(=O)OCC1CO1` (stereo not given): the Potency entry in test [1], in [5], in [8], in [18], in [9] and in test [16] was “inactive” in each case. In addition, in [12], the Potency result is “inactive”. For the same molecule, the Potency in test [2] was 8.64 µM (active); in [3], 0.77 µM (active); in test [4] it was 9.7 µM (active); in test [10] it was 54.5 µM (active); in [11], 27.3 µM (active).

With `CCC(N)(CO)CO`, the Potency result in test [1], in [2], in [3], in test [4], in [5] and in [18] was “inactive” throughout. Further, the Potency entry in test [10], in [11], in test [16], in test [19], in [12] and in test [13] was “inactive” in each case. For the same molecule, the Potency entry in test [14], in test [17] and in [15] was “inactive” in each case. Also, in test [20], the activation was -5.95%.

In the case of `Clc1ccc2cc3ccccc3cc2c1`, the Potency result in test [1], in [2], in [3], in test [4], in [5] and in test [7] was “inactive” throughout. Moreover, the Potency result in test [8], in [9], in [10], in test [16], in test [19] and in [12] was “inactive” throughout. The Potency result in test [17] and in test [15] was “inactive” throughout.

With `Cc1cc(O)c(C(C)(C)C)cc1Sc1cc(C(C)(C)C)c(O)cc1C`, the Potency is 10.9 µM (active) in [1]; 21.6 µM (active) in test [2]; 12.2 µM (active) in [3]; 12.2 µM (active) in test [4]; 15.5 µM (active) in test [5]; 38.5 µM (active) in [18]. In addition, the Potency was 24.3 µM (active) in [9]; 3.43 µM (active) in test [10]; 2.43 µM (active) in test [11]; 17.3 µM (active) in test [12]; 54.4 µM (active) in test [17]; 13.7 µM (active) in [15]. For the same molecule, the Potency result in test [8] and in test [16] was “inactive” throughout.
